About 79,000 compounds went through this panel and 15% of them were active in at least one assay; those are over-represented in the sample as a whole. Values without a mark were called inactive. Rule as the data show it: active = growth inhibition above about 70%; inactive = the rest.
Assay: NCI Yeast Anticancer Drug Screen. Data for the cln2 rad14 strain (AID 165);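 also: 0% = growth equal to vehicle treated cultures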
Conditions: S. cerevisiae cln2 rad14 strain, at 50.0 µM, active compounds read high
Protocol: Growth inhibition of yeast strains with defined genetic alterations is measured as a screen for potential anti-cancer activity. Selected strains with alterations in DNA damage repair or cell cycle control were exposed to compounds and growth inhibition was measured relative to vehicle treated controls. The strain used in this assay is cln2 rad14

Compound	growth inhibition [%]
CSc1nc2cc(C)c(C)cc2[nH]1	-25.5
CC(=O)CC(=O)ON(C)C(C)=O	8.45
O=C(OCC(Br)C(Br)c1ccccc1)c1ccccc1 (stereo not given)	-1.4
OC(c1ccccc1)C(CN1CCCCC1)c1ccccc1 (stereo not given)	-11.8
CCOC(=O)NN(C(=O)OCC)C(C(=O)c1ccccc1)N(NC(=O)OCC)C(=O)OCC	46.4
CC[N+](C)(CC)CCOC(=O)C(c1ccccc1)C(O)C1CCCCC1 (stereo not given)	17.3
CC(/C=C/c1ccccc1)=N\NC(=S)N/N=C(C)/C=C/c1ccccc1	9.3
CCCC1(C)OCC(C)(C)CO1	-28.8
Fc1ccc2nncc(/C=C/c3ccccn3)c2c1	-16.9
CN(Cc1cnc2nc(N)nc(N)c2n1)c1ccc(C(=O)NC(CCC(=O)NC(CCC(=O)O)C(=O)O)C(=O)O)cc1 (stereo not given)	13.5
CCCCNC(=O)c1c(Cl)c(Cl)c(Cl)c(Cl)c1C(=O)O	17.5
CC(=O)OCC(OC(C)=O)C(OC(C)=O)C(OC(C)=O)C(O)CO (stereo not given)	-6
CCCCCCCCCCC1OCC(CC)([N+](=O)[O-])CO1 (stereo not given)	-46.4
O=C1CCCc2[nH]c3ccc(Cl)cc3c21	-21.9
NC(=S)c1ccc[n+]([O-])c1	-13.7
CCOCc1ccccc1C(O)(c1ccc(OC)cc1)c1ccccc1OC (stereo not given)	50.8
CC(=O)CCCO	-9.4
CN(C)C(=O)NO	-19.8
CC(=O)Oc1ccc(O)c(C(=O)O)c1	-1.35
Fc1ccc(F)c(C(Nc2nncs2)Nc2nncs2)c1	2.4

Compound	growth inhibition [%]
Cc1ccc(C2OC2C(=O)c2ccccc2)cc1 (stereo not given)	-48.5
Cc1nn(-c2ccccc2)c2oc3ccccc3c(=O)c12	-29.5
C/C(=N/NC(=S)Nc1cccc(Cl)c1)c1cccc(/C(C)=N\NC(=S)Nc2cccc(Cl)c2)n1	20.3
Clc1ccc(OCc2nnc3n2N=C(c2ccccc2)CS3)cc1	36.2
CN(C)C(=S)S(=O)(=O)c1ccc([N+](=O)[O-])cc1	-7.4
CCOC(=O)CCC(NC(=O)OCc1ccccc1)C(=O)NC(CCC(=O)OCC)C(=O)NC(CCC(=O)OCC)C(=O)NC(CCC(=O)OCC)C(=O)NC(CCC(=O)OCC)C(=O)NC(CCC(=O)OCC)C(=O)NC(CCC(=O)OCC)C(=O)OCC (stereo not given)	26.2
O=C(O)c1ccc(Cl)cc1C(=O)c1ccc(Cl)cc1	-42.9
O=C(Nc1cc2c(cc1[N+](=O)[O-])-c1c(F)cccc1C2)C(F)(F)F	-14.2
COc1ccc(C2c3cc4c(cc3OC(O)(CO)C2C(=O)O)OCO4)c(OC)c1OC (stereo not given) (tested in a mixture with another compound)	-15.5
Nc1ccc(CCc2ccc3ccccc3n2)cc1	7.9
N#CCC(=O)N/N=C1/C(=O)N(c2cc(Cl)ccc2Cl)C(=O)C(=O)C1c1nc2ccccc2s1 (stereo not given)	19.9
COc1ccc2c(ccc3nc(C)[nH]c(=O)c32)c1	-30.2
CC/C(=N/NC(=O)NN)c1ccc(Cl)cc1	-1.8
CC(=O)OCCC12CCC(CC1Cl)C2(C)C (stereo not given)	24.7
COC(=O)c1s/c(=N\C(=S)N(C)C)n(-c2ccccc2)c1C(=O)OC	15.2
CC(=O)Nc1ccc2c(c1)C(=O)c1ccccc1-2	26.3
COc1cc([N+](=O)[O-])ccc1NC(=O)c1cccc([N+](=O)[O-])c1C(=O)O	-9.5
COC(=O)c1ccc2c(c1)nnn2C(C)=O	-21.9
CC(=O)Nc1ccc(S(=O)(=O)CCN2C(=O)c3ccccc3C2=O)cc1	-62.5
C=CCc1ccc(OC(=O)Nc2cccc(OC)c2)c(OC)c1	-7.45
